# HCV inh: qHTS Assay for Inhibitors of Hepatitis C Virus (HCV). Potency, µM (top dose mostly 41.8 µM), for inactives: at the top dose activity change, negative = inhibition, most hits filed as inhibitors. Huh7.5.1 HCVcc-Cre infection, luciferase reporter, 44 h. 340,000 compounds, 3.4% hits; active = well fitted inhibition curve with a large enough effect; inconclusive = small, poorly fitted or top-dose-only effect, or another doubt; inactive = no such curve, though single readings can be large or run the other way; note: potency is the fitted concentration of half-maximal effect; % is set by controls: 0 for no effect and ±100 for the full control effect
#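 Cells (1,000/well) were plated 4 h before compound, then infected with HCVcc-Cre virus (~0.5 moi). After 44 h further culture, infection was read as luciferase luminescence following a 15 min substrate incubation at room temperature.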
# MARV entry inh: qHTS for inhibitors of binding or entry into cells for Marburg Virus. Marburg virus pseudotyped entry inhibition, cell reporter. Potency, µM (series often up to 37.8 µM), inactives show at the highest dose activity change, negative = inhibition, hits mostly inhibitors. 300,000 compounds, 1.8% hits; calls by dose curve; tested in HEK293 cells; note: potency is the fitted concentration of half-maximal effect; % is set by controls: 0 for no effect and ±100 for the full control effect
# FMDV antiviral: High Throughput Screening for Foot and Mouth Disease Virus Antivirals | FMDV antiviral cell-based qHTS | Potency, µM (titrated, usually from 57.9 µM), for the others: top-dose activity change, negative = inhibition, most hits filed as inhibitors | 410,000 compounds, 1.2% hits; calls by dose curve; tested in HEK293T cells; note: read-out not given here; potency is the fitted concentration of half-maximal effect; % is set by controls: 0 for no effect and ±100 for the full control effect; nearly all actives have a fitted effect of over 45% in size
# SARS PLpro yeast: qHTS of Yeast-based Assay for SARS-CoV PLP | S. cerevisiae expressing SARS-CoV PLpro, growth rescue | Potency, µM (titrated, usually from 32.9 µM), inactives show at the top dose activity, positive = growth rescue, hits mostly activators | 330,000 compounds, 0.19% hits | AID 485353, 2010; calls by dose curve; note: potency is the fitted concentration of half-maximal effect; 0% is about no effect; nearly all actives have a fitted effect of over 55% in size
# HCMV inh: qHTS Assay for inhibitors of the human cytomegalovirus (HCMV); HFF cells, HCMV-luciferase reporter, 72 h; hits give low values; activity change, negative = inhibition, % at 57.5 µM; 410,000 compounds, 4.5% hits; in the data active = activity change below about -60%; inconclusive = no clear call, values can overlap the other calls; inactive = above about -39%; note: % is set by controls: 0 for no effect and ±100 for the full control effect
#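 Steps: HFFs plated, 16 h 37C; compounds added; HCMV-luciferase added to MOI 1 PFU/cell; 72 h 37C; OneGlo reagent, 5 min room temperature; luminescence read, normalized to controls.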
# LASV entry inh: qHTS for Inhibitors of binding or entry into cells for Lassa Virus. AID 540256, 2011. Potency, µM (series often up to 37.9 µM), inactives show at the highest dose activity change, negative = inhibition, actives largely listed as inhibitors. 300,000 compounds, 1.2% hits. Lassa virus pseudotype entry inhibition, cell reporter; calls by dose curve; tested in HEK293 cells; note: potency is the fitted concentration of half-maximal effect; % is set by controls: 0 for no effect and ±100 for the full control effect; nearly all actives have a fitted effect of over 50% in size
# Active calls of the source: *; ? = inconclusive; nt = no result shown; ! = a repeat was not active; [ ] = another dose, or the depositor's remark. Shown are actives, neighbours in structure and some others; about 8% of the full set was active somewhere.
SMILES,HCV inh,MARV entry inh,FMDV antiviral,SARS PLpro yeast,HCMV inh,LASV entry inh
CCOc1ccc(-c2nc(CSCC(=O)NC3CCCc4ccccc43)c(C)o2)cc1 (stereo not given),18µM*,-15%,0%,11%,-24,-12%
CCOC(=O)c1ccc(N2C(=O)c3n[nH]c(-c4cccs4)c3C2c2ccc(Cl)cc2Cl)cc1 (stereo not given),nt,?,?,nt,-107*,?
Cc1ccc(C(C)C)c(OCC(=O)Nc2ccc3c(c2)nc(CCN2CCCCC2)n3C)c1,10µM*,nt,-20%,0%,-81*,nt
N#Cc1ccc(/C=C/C(=O)c2ccccc2)cc1,11%,nt,-25%,-5%,5,nt
CCCC[C@H](CCC(=O)Nc1ccc(C(=O)OC)cc1)C(=O)O,nt,18%[46.1 µM],nt,nt,nt,nt
CCOC(=O)COn1c(=O)c(-c2ccccc2)[n+]([O-])c2ccccc21,10%,4%[46.1 µM],-7%,2%,-31,0%[46.1 µM]
Cc1cccc2nc(-c3ccco3)c(Nc3ccccc3)n12,?,nt,?,-17%,?,nt
O=C(c1ccc(Br)cc1)N(Cc1nc2ccccc2c(=O)[nH]1)C1CCCC1,?,?,0%,0%,-62*,?
O=C(c1ccc(Br)s1)N1CCN(c2ccccn2)CC1,6%,15%,-1%,nt,-2,3%
CSc1ccc(/C=C/c2nc3ccccc3n2S(=O)(=O)c2ccc(F)c(C)c2)cc1,nt,nt,-77%,nt,-36,?
CSc1cccc(NC(=S)N2CCC(c3ccccc3)C2)c1 (stereo not given),-29%,?,15%,-4%,-82*,?
Cc1ccnc(NC(=O)c2cc3ccccc3o2)c1,-26%,1.1µM*,28µM*,6%,-5,?
Cc1nn(C(=O)c2cccc(F)c2)c(C)c1S(=O)(=O)N1CCCCCC1,nt,nt,-1%,nt,-91*,-3%[46.1 µM]
Cc1cccc2nc(CSc3ccccc3N)cn12,-1%,-24%,-3%,nt,14,?
O[C@@H]1CN=C2Sc3ccccc3N2C1,nt,-9%,nt,nt,nt,nt
Cc1ccc(S(=O)(=O)c2nc(S(C)(=O)=O)sc2N(C)Cc2ccccc2)cc1,nt,-2%[46.1 µM],7%,nt,-35,?
Cc1c(N2C(=O)/C(=C/C3CC=CCC3)SC2=S)c(=O)n(-c2ccccc2)n1C (stereo not given),1%,?,18µM*,-1%,17,?
Cc1cccc(CNC(=O)CN2C(=O)CCn3nc(-c4cn(C)c5ccccc45)cc32)c1,nt,nt,-11%,nt,22,-6%[46.1 µM]
COC(=O)C1=C(C)N(Cc2ccco2)C(=O)NC1c1ccco1 (stereo not given),nt,0%[14.2 µM],nt,nt,nt,nt
CC(C)c1nn2c(=O)cc(COC(=O)c3ccc(NC(=O)c4ccccc4Cl)cc3)nc2s1,nt,nt,?,nt,-19,?
O=C(Nc1ccc2nc(-c3ccco3)c(-c3ccco3)nc2c1)NC1CC1,?,-1%,24%,-7%,nt,-13%
C[C@H]1CCCC(=O)CCC/C=C/c2cc(O)cc(O)c2C(=O)O1,8%,-8%,?,-24%,-99*,nt
CCCCCCCCOC(=O)c1c(CSC(=N)N)n(C)c2cc(Br)c(OC(C)=O)cc12,11µM*,nt,?,-4%,-92*,nt
COc1ccccc1CNc1ccc(N2CCCCC2)cc1,31%,5.2µM*,nt,-15%,nt,?
O=C(Nc1cccc(Cl)c1)c1ccc2nc(Cc3ccccc3)oc2c1,nt,nt,-10%,nt,-37,?
SMILES,HCV inh,MARV entry inh,FMDV antiviral,SARS PLpro yeast,HCMV inh,LASV entry inh
O=C(CNC(=O)c1ccco1)N=Nc1c(O)n(CCc2ccccc2)c2ccccc12,?,nt,-24%,-1%,-84*,nt
COc1ccc(NC(=O)/C=C/c2cccc(C(F)(F)F)c2)cn1,11µM*,?,?,-42%,-32,?
Cc1cc(-c2ccc(C)c(S(=O)(=O)N3CCN(c4ccc([N+](=O)[O-])cc4)CC3)c2)on1,?,?,-24%,6%,-73*,?
COc1ccc(/C=N\NC(=O)c2ccccc2F)cc1COc1ccc(F)cc1,-19%,?,-17%,-7%,-16,-18%[46.1 µM]
O=C(CCS(=O)(=O)c1ccccc1)N(CCCN1CCOCC1)c1nc2c(F)cccc2s1,?,?,40µM*,3%,?,?
O=C(Nc1ccc(N2CCN(C(=O)c3ccco3)CC2)c(Cl)c1)c1c(F)c(F)c(F)c(F)c1F,?,?,28µM*,-15%,-33,?
CCN1CCN(c2cc(C)c3cc(NC(=O)Cc4ccccc4OC)ccc3n2)CC1,?,-24%,1%,1%,8,1%
CCOc1ccc(CNCc2c(C(=O)O)c(C)n(Cc3ccc(F)cc3Cl)c2C)cc1,nt,?,-23%,nt,-2,8%[46.1 µM]
COc1ccc(C(=O)Nc2cc3c4c(c2)CC(=O)N4CCC3)c(OC)c1,4µM*,9%,80%,-6%,nt,?
CCCCCc1cc(=O)oc2c(C(CCN(CC)CC)c3ccc(OC)cc3)c(OC)cc(OC)c12 (stereo not given),?,nt,-5%,0%,-81*,nt
Cc1cccc(N2CCN(C(=O)c3cccn4c(=O)c5cc(Cl)ccc5nc34)CC2C)c1 (stereo not given),nt,nt,-20%,nt,8,1%[46.1 µM]
CCN1C(=O)[C@@H]2[C@H]3[C@H](O)[C@H](O)CC(=NO[C@@H](C)c4cn([C@H](CO)Cc5ccccc5)nn4)[C@@H]3CC[C@H]2C1=O,nt,-3%[14.2 µM],nt,nt,nt,?
CCN1CCN(c2nc(Nc3ccc(C)c(C)c3)nc(N)c2[N+](=O)[O-])CC1,1%,16µM*,2%,-2%,-6,-4%
COc1ccc(Cl)cc1-c1cc2c(c(OC)c1)OCCN(Cc1cccn1-c1nccs1)C2,nt,nt,1%,nt,nt,nt
CCC(C)NC(=O)c1cnn(-c2ccc(Cl)cc2)c1C1CCN(C(=O)OC(C)(C)C)CC1 (stereo not given),nt,nt,-15%,nt,-7,-20%[46.1 µM]
Cc1cc(C)nc(/N=C(\N)Nc2ccc(-c3ccccc3)cc2)n1,11µM*,?,?,0%,?,?
CCN(CC)CCNC(=O)c1cc(-c2ccc(Br)s2)nc2ccccc12,13µM*,?,-7%,-4%,-94*!,?
CCCCNCc1cc(Br)c(OCC(=O)N2CCOCC2)c(OC)c1,27%,-17%,20%,3%,35,19%
CCC(C)(C)c1ccc(OCCCC[n+]2ccc(C)cc2)c(C(C)(C)CC)c1,?,21µM*,?,-18%,-97*,?
O=[N+]([O-])c1cc(-c2nc(-c3ccccc3)no2)ccc1N1CCCCC1,nt,4%[46.1 µM],-15%,nt,-88*,3%[46.1 µM]
Nc1c(C(=O)Nc2ccc(Br)cc2)sc2nc(-c3ccco3)ccc12,?,-16%,?,-20%,-60*,?

# High-throughput results as filed in PubChem.
